# A selection: hits, their analogues and other compounds. The true share with any hit is near 4%.
# NLRP3 yeast inh: NALP3 inhibition in yeast; Yeast reconstituted NLRP3/ASC/caspase-1, beta-gal luminescence, 24 h; inhibition, % at 10 µM; AID 2825; 0.39% of 330,000 active;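 active = inhibition of 50% or more; inactive = inhibition below 50%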;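 also: plate controls were induced DMSO wells for no effect and uninduced yeast grown without galactose for full effect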
# tim23-1 inh: inhibits growth of tim23-1 mutant yeast. inhibition, % at 20 µM. 1.3% of 330,000 active. AID 463212. S. cerevisiae tim23-1 growth, BacTiter-Glo luminescence, 24 h;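 active = growth inhibition of the mutant yeast at or above 50%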;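 also: temperature-sensitive mutant grown at 25 °C; plate controls were DMSO-treated mutant yeast for no effect and medium wells lacking yeast for full effect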
# TIM10 inh: growth inhibitors of TIM10 yeast strain; S. cerevisiae TIM10 strain growth, BacTiter-Glo luminescence, 24 h; inhibition, % at 10 µM; 1.4% of 330,000 active;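 active = inhibition of 40% or more at the single tested concentration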;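 also: wild-type TIM10 isogenic control strain grown at permissive 25 °C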
# NALP1 yeast inh: inhibitors of NALP1 inflammasome in yeast; S. cerevisiae NALP1/ASC/caspase-1 growth, X-gal OD620, 72 h; inhibition, % at 10 µM; 0.61% of 280,000 active; AID 2071; in the data active = inhibition mostly above about 24%, no sharp cut-off; inactive = mostly below about 32%
# tim10-1 inh: growth inhibitors of tim10-1 mutant yeast | 2.2% of 330,000 active | S. cerevisiae tim10-1 ts strain growth, BacTiter-Glo, 24 h | AID 463190 | inhibition, % at 20 µM;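 active = inhibition of at least 40%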;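 also: mutant grown at 25 °C; 0% = DMSO wells with yeast and 100% = wells holding no yeast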
# TIM10 conf: confirmation of TIM10 yeast growth inhibitors. shares compounds with TIM10 inh. S. cerevisiae tim10 strain growth, BacTiter-Glo luminescence, 24 h. inhibition, % at 10 µM. 63% of 4,600 active. AID 463215;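 active = inhibition of yeast growth at or above a set limit in either of two replicates at 10 µM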;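 also: this counterscreen used the strain with wild-type TIM10; 0% = yeast with DMSO and 100% = medium wells lacking yeast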
# Active calls of the source: *; nt = no result given.
SMILES,NLRP3 yeast inh,tim23-1 inh,TIM10 inh,NALP1 yeast inh,tim10-1 inh,TIM10 conf
COc1ccc(-c2n[nH]c(C)c2-c2ccc(Cl)cc2)c(O)c1OC,9.3,19.1,42.2*,9.0,23.1,32.9*
CNC(=O)c1ccc(Nc2nc(-c3ccccc3)nc3ccccc23)cc1,9.4,30.3,40.0*,22.4,29.7,28.0
CCOc1ccc(N2C(=O)CNC2=S)cc1,7.4,4.8,-21.1,-27.7,25.8,nt
O=C(/C=C/c1cc(Br)ccc1O)c1ccco1,32.4,-85.7,65.8*,nt,-129.6,79.6*
COc1cccc(-c2cc(C(=O)NCc3ccco3)c3ccccc3n2)c1,29.5,15.4,-7.8,15.1,7.8,nt
Cc1ccc(S(=O)(=O)NCC(=O)NCC2COc3ccccc3O2)cc1C (stereo not drawn),14.9,21.7,9.5,nt,5.8,nt
O=C(C#Cc1ccccc1)c1cccc([N+](=O)[O-])c1,-3.6,16.9,72.0*,-4.4,-62.7,70.3*
Cn1cnnc1SCC(=O)NC1CC1,-2.7,12.4,2.8,nt,3.0,nt
O=S1(=O)C=C(Oc2ccc3ccccc3c2)c2ccccc21,25.0,38.4,41.9*,-20.1,27.6,41.9*
COc1ccc(NC(=O)N2CCN(c3nc(-c4cccc(OC)c4)cs3)CC2)cc1,19.0,24.7,40.2*,7.2,21.2,29.1*
COc1cccc(NC(=S)Nc2cc(C(=O)O)ccc2N2CC3CC(C2)c2cccc(=O)n2C3)c1 (stereo not drawn),6.4,4.7,1.6,-2.4,11.9,nt
C=CCN(C(=O)CSc1nc2c(sc3ccccc32)c(=O)n1CCN(CC)CC)c1ccccc1,18.8,26.0,51.3*,20.3,39.4,19.6
N#CC1=C(N)SC(N)=C(C#N)C1CCc1ccccc1,28.2,32.5,70.3*,-2.8,30.1,-14.2
Cc1ccc(S(=O)(=O)N2CCc3ccccc3C2CN2C(=O)c3ccccc3C2=O)cc1 (stereo not drawn),8.8,29.7,42.8*,26.3,23.2,29.4
CCn1c(-c2cc(-c3ccc(C)cc3)nc3ccccc23)n[nH]c1=S,39.6,49.1,41.6*,5.1,33.4,40.9*
COc1ccc(S(=O)(=O)N(Cc2nc3ccccc3c(=O)[nH]2)C2CCCC2)cc1,3.1,29.5,42.2*,10.1,30.1,12.7
CCNC(=O)CSc1nnc(-c2ccccc2Br)n1-c1cccc(C(F)(F)F)c1,-8.9,-1.7,47.0*,21.8,22.9,6.3
CC(=O)NC12CC3CC(C1)CC(C(=O)N(C)CC(=O)Nc1ccccc1Cl)(C3)C2,12.9,2.6,-3.7,nt,-7.2,nt
COc1ccc(Cl)cc1NS(=O)(=O)c1cccc(C(=O)NC2CC2)c1,-12.8,10.0,3.8,nt,10.1,nt
CCC(=O)c1ccc(OCC(=O)OC(C)C(=O)N2CCc3ccccc32)cc1 (stereo not drawn),1.4,23.1,6.8,nt,9.4,nt
Cc1cc2[nH]c3c(c[n+](C)c4ccccc34)c2cc1C,27.9,47.7,65.9*,-23.8,38.2,58.5*
Nc1nc(-c2ccc3c(c2)NC(=O)CO3)cs1,20.0,5.8,14.3,2.1,5.9,nt
Cc1ccc(/C=C/C(=O)c2cc(Br)ccc2OC(=O)c2ccco2)cc1,-10.7,39.8,46.5*,22.8,36.7,43.6*
CSc1nc(NCc2ccco2)c2ccccc2n1,7.6,15.5,40.1*,-5.0,37.9,22.1
Cc1ccc2nc(Cl)c(CN(C(=O)c3cnccn3)C3CCCCC3)cc2c1,13.6,39.5,40.8*,-1.3,38.7,27.5*
SMILES,NLRP3 yeast inh,tim23-1 inh,TIM10 inh,NALP1 yeast inh,tim10-1 inh,TIM10 conf
CN(CC(=O)Nc1ccccc1C(F)(F)F)Cc1c(O)ccc2ccccc12,-2.3,16.6,15.4,0.2,24.0,nt
N#C/C(=C\c1ccc(C#N)cc1)C(=O)N1CCCC1,-2.3,47.5,50.4*,-1.8,38.3,33.6*
CC1CCN(C2=NC(=O)/C(=C/c3cccc(O)c3)S2)CC1,14.1,19.7,23.3,10.1,21.5,nt
CCCCn1c(-c2ccco2)nc2oc3ccccc3c(=O)c2c1=O,2.6,37.4,19.1,8.8,20.6,nt
COC(=O)CSc1nnc2n(-c3ccc(OC)cc3)c(=O)c3c4c(sc3n12)CCCCC4,1.8,2.4,19.2,-7.2,21.1,nt
Cn1c(CC(=O)Nc2ccccc2)cc2ccccc21,32.1,8.7,-5.0,-8.0,-22.3,nt
COc1ccc(-c2cn3cc(C)ccc3n2)cc1F,34.4,36.5,61.2*,4.7,27.4,57.3*
Clc1ccc(-c2cccs2)nn1,9.8,24.3,-20.3,-11.2,-12.3,nt
Cc1cc(O)c(CN2CCN(S(=O)(=O)c3cccs3)CC2)cc1C(C)C,10.1,28.3,13.3,nt,7.5,nt
CC(=O)Nc1cccc(Oc2ncnc3scc(-c4ccccc4)c23)c1,11.9,42.8,47.7*,17.5,24.8,14.6
O=C(Oc1ccc(C(=S)N2CCOCC2)cc1Br)c1cc(Cl)ccc1Cl,18.0,24.5,47.2*,-0.5,32.4,15.2
Cc1ccc(/C=N/Nc2nc(C)cc(C)n2)cc1,15.7,-18.0,74.0*,-9.0,-11.6,8.6
CCN1/C(=C/c2ccc3cc(C)ccc3[n+]2CC)Sc2cc(C)c(C)cc21,23.9,-4.1,51.8*,14.8,-9.7,78.8*
NS(=O)(=O)c1ccc(CNS(=O)(=O)c2cccc3nonc23)cc1,0.6,1.6,-9.6,nt,5.4,nt
N=C(N)c1ccc(Cl)cc1,4.6,4.1,16.2,-0.9,-5.5,nt
CC(C)(C)C(=O)OCc1nc(-c2ccc(F)cc2)cs1,9.1,31.5,40.9*,-0.4,38.0,39.1*
CC(C)c1ccc(S(=O)(=O)N2CCN(C(=O)C3=COCCO3)CC2)cc1,38.5,9.7,97.0*,nt,4.8,1.3
CCOc1ccc(C(=O)O/N=C(\N)c2ccccn2)cc1,34.3,37.9,42.1*,21.7,38.0,35.7*
CC(C)(C)C(=O)OCc1nc(-c2ccc3c(c2)OCCO3)cs1,16.2,23.6,-4.0,16.7,21.3,nt
Cc1cc(C)nc(N/N=C/c2ccc(Cl)cc2)n1,8.0,-19.4,10.9,-2.4,-5.1,nt
C=CCc1c(C)nc(-c2ccccc2)nc1N/N=C(\C)c1ccc(N)cc1,-14.7,32.1,28.1,30.2,26.8,nt
COc1ccc(-c2cn[nH]c2-c2ccc(OCc3ccc(F)cc3)cc2O)cc1OC,2.8,22.5,40.1*,-4.0,30.9,33.5*
O=C(OC1C2CCC1C1CN(CCc3ccccc3)CC12)c1ccccc1 (stereo not drawn),8.5,-4.3,14.2,24.6,9.2,nt
O=S(=O)(Nc1cccc2ncccc12)c1cccs1,-4.9,39.7,43.4*,32.2,30.8,47.9*
